# Source: PubChem BioAssay
# HepG2 tox: qHTS for Inhibitors of TGF-b: Cytotox Counterscreen; AID 588856, 2011; Potency, µM (top dose mostly 46.1 µM), inactives show at the top dose activity change, negative = cytotoxicity, usual class: cytotoxic; HepG2 CAGA-GFP viability, ATP luminescence, 18 h; actives 0.76% (n = 410,000); note: potency is the fitted concentration of half-maximal effect
#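 HepG2 CAGA-GFP cells (1000/well, DMEM with 1% FBS) received compound, then TGF-beta at 500 pg/mL final, and were incubated 18 hours at 37 degrees C. Viability was read by CellTiter-Glo luminescence. Media-only wells were set as complete cell-killing and DMSO as no toxicity.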
# ATXN2 expr inh: Primary qHTS for Inhibitors of ATXN expression. HEK-293 ATXN2-luciferase reporter, luminescence, 24 h. Potency, µM (titrated, usually from 57 µM), without a hit: top-dose activity change, negative = inhibition, usual class: inhibitors. actives 0.72% (n = 360,000); note: potency is the fitted concentration of half-maximal effect; % is set by controls: 0 for no effect and ±100 for the full control effect; nearly all actives have a fitted effect of over 55% in size
#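 ATXN2-luciferase reporter cells (luciferase flanked by upstream and downstream ATXN2 gene portions) were treated 24 h at 37 °C with compounds at up to 57 uM. SteadyGlo luminescence gave expression; GF-AFC fluorescence gave viability.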
# D3 antag: qHTS of D3 Dopamine Receptor Antagonist: qHTS; D3R cells, DiscoveRx beta-arrestin luminescence, antagonist mode; active compounds read low; actives 2.5% (n = 360,000); D(3) dopamine receptor (Homo sapiens), P35462; AID 652054, 2013; max response, negative = inhibition, %; in the data active = max response below about -50%; inconclusive = no clear call, values can overlap the other calls; note: % is set by controls: 0 for no effect and ±100 for the full control effect
# Target sequence (P35462 whole entry, looked up): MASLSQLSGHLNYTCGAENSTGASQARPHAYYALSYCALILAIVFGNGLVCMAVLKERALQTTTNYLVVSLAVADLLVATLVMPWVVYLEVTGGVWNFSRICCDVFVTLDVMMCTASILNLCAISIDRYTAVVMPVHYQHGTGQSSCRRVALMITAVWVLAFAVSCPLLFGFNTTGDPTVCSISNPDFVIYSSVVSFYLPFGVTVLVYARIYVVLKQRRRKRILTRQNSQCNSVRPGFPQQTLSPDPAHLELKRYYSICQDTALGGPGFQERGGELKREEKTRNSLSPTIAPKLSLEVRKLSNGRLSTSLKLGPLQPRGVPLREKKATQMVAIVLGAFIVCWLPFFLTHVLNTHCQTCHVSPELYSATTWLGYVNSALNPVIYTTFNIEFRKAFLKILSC
#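 Cells plated overnight at 1500 cells/well, then exposed to library compounds with dopamine controls for 90 minutes at 37 degrees C. DiscoveRx reagent added for 30–60 minutes at room temperature; luminescence read, quantitative HTS format.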
# ATXN viability: Viability Counterscreen for Primary qHTS for Inhibitors of ATXN expression; S2 cells (HEK-293 line with an ATXN2-luciferase reporter) viability, CellTiter-Fluor protease fluorescence, 24 h; Potency, µM (titrated, usually from 56.7 µM), actives largely listed as cytotoxic; actives 0.49% (n = 400,000); note: potency is the fitted concentration of half-maximal effect; nearly all actives have a fitted effect of over 40% in size
# TGFb inhibitor: qHTS for Inhibitors of TGF-b. Potency, µM (highest dose often 46.1 µM), inactives show top-dose activity, negative = inhibition, usual class: inhibitors. actives 1.2% (n = 410,000). HepG2 CAGA-GFP TGF-b/SMAD3 reporter, GFP fluorescence, 18 h; TGF-beta stimulated, 500 pg/mL final; note: potency is the fitted concentration of half-maximal effect; % is set by controls: 0 for no effect and ±100 for the full control effect; nearly all actives have a fitted effect of over 65% in size
#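 HEPG2 CAGA-GFP cells (1000/well, DMEM with 1% FBS) were pre-incubated 2 h at 37 degrees C, given compound by pin tool, then stimulated with TGF-beta at 500 pg/mL final for 18 h before per-cell GFP fluorescence imaging.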
# D3 ag: qHTS of D3 Dopamine Receptor Agonist: qHTS. AID 652048, 2013. max activation, %. actives 0.58% (n = 410,000). D3R DiscoveRx beta-arrestin cells, luminescence, 90 min. D(3) dopamine receptor (Homo sapiens), P35462; in the data active = max activation above about 30%; note: 0% is about no effect
#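 Agonist mode: compounds and dopamine controls were applied to plated cells for 90 min at 37 degrees C after an overnight attachment at 1500 cells/well. Luminescent read-out followed 30 - 60 minutes at room temperature with DiscoveRx detection reagent.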
# The depositor's hits bear a star; i = inactive; ? = inconclusive; . = no result given. An excerpt weighted towards active compounds, which were near 4.8% of everything screened. Unless noted, calls come from the whole dose curve; as a rule, active = well fitted curve in the direction sought with a large enough effect; inconclusive = small, poorly fitted or top-dose-only effect, or another doubt; inactive = no such curve, though single readings can be large; an effect the other way counts as inactive or inconclusive.
SMILES,HepG2 tox,ATXN2 expr inh,D3 antag,ATXN viability,TGFb inhibitor,D3 ag
Cc1ccc2c(CC(=O)OCc3cc(=O)n4c(n3)sc3ccccc34)coc2c1,6%,1%,0,i,0%,-1
COc1ccc(C(NC(=O)C2CCN(CCc3ccccc3)CC2)c2ccccn2)cc1 (stereo unspecified),5%,-2%,-75*,?,11%,-18
Cc1cccc2sc(N(Cc3cccnc3)C(=O)CCc3ccccc3)nc12,-33%,.,.,.,11µM*,-20
O=S(=O)(Nc1ccc(N=Nc2ccc(O)c3ccccc23)cc1)c1ccccc1,-29%,-18%,?,?,?,-33
O=C(CCC(=O)c1ccc(F)cc1)Nc1ccc(Cl)cc1,-26%,-20%,.,i,-4%,-19
Cc1cc(OCC(=O)Nc2ccc(N3CCN(C(=O)c4ccco4)CC3)cc2)cc(C)c1Cl,-6%,-28%,53,?,?,55*
Cc1ccc(S(=O)(=O)Nc2nc3ccccc3nc2Nc2cccc(S(=O)(=O)N3CCCC3)c2)cc1,-42%,?,46,?,43%,32*
Cc1ccnc(NC(c2ccccc2F)c2ccc3cccnc3c2O)c1 (stereo unspecified),-30%,?,.,i,?,3
Cc1cccc(NC(=O)CCN2CCN(C/C=C/c3ccccc3)CC2)c1,-34%,-16%,-64*,i,-5%,7
COc1cccc(OC)c1CN1CCC2(CCC(CNC(=O)c3ccccc3)O2)CC1 (stereo unspecified),.,.,.,i,.,.
FC(F)(F)c1nc(-c2cccs2)ncc1-c1nnnn1-c1ccc(Cl)cc1,-28%,22µM*,-19,?,-10%,29
CCN1C(=O)c2ccc(C(=O)NCc3ccco3)cc2C1=O,5%,-17%,13,0.16µM*,-3%,0
Cc1ccc(C(C)C)c(OCCNC(=O)c2ccccc2O)c1,-27%,-35%,12,i,?,12
COc1ccc(CNC(=O)c2cnn(-c3ccc(OC)cc3)c2C2CCN(C(=O)OC(C)(C)C)CC2)cc1,-7%,.,.,.,11µM*,-1
OC(COCc1ccc(Cl)cc1)CN1CCc2ccccc2C1 (stereo unspecified),-35%,-16%,-72*,i,-24%,-11
O=C1OC(c2ccccc2)=NC12CC2c1ccc(Cl)cc1 (stereo unspecified),-50%,?,-73*,i,-13%,-3
Cc1ccc(CNC(=O)[C@H]2O[C@@H](n3ccc(N)nc3=O)[C@H](O)[C@@H]2O)o1,2%,12%,-126*,i,0%,-24
Cc1ccc(NC(=O)COC(=O)c2ccc(NC(=O)CC#N)cc2)cc1S(=O)(=O)N1CCOCC1,-6%,-10%,-53*,i,11%,-25
COc1ccccc1N1CCN(CCc2n[nH]c(=S)n2-c2ccccc2)CC1,8%,5%,-80*,i,2%,-38
CC(C)(C)c1ccc(C(=O)NCCc2csc(-c3ccc(Cl)cc3)n2)cc1,-18%,-12%,.,i,13µM*,15
CC(=O)N(CC(=O)N(C)C)c1ccccc1,.,-1%,.,i,.,.
CCCn1nc2cc(C(=O)NCc3ccc(OC)cc3)ccc2c1OCC,2%,-2%,0,i,-1%,-4
COC(=O)Nc1ncc(CN2CCc3ccccc3C2)s1,-5%,-1%,-74*,i,-26%,-33
CCOC(=O)c1ccc(Nc2c(-c3ccc(N(C)C)cc3)nc3nc[nH]n23)cc1,-19%,2%,.,i,5%,2
COc1ccc(-c2cc(C(F)(F)F)nc(SCC(=O)NCc3ccc(Cl)cc3)n2)cc1,1%,.,.,.,1%,-1
SMILES,HepG2 tox,ATXN2 expr inh,D3 antag,ATXN viability,TGFb inhibitor,D3 ag
O=C(CSc1nccn1-c1ncc(C(F)(F)F)cc1Cl)c1ccc(Cl)cc1,-1%,62%,-107*,i,-25%,1
COc1ccc(CCC(C)NC2C3CC4CC(C3)CC2C4)cc1 (stereo unspecified),30%,-18%,-97*,i,18%,-60
CCN(C(=O)Cn1nc(Cc2ccncc2)c2ccccc2c1=O)c1cccc(Cl)c1,-35%,-3%,.,i,?,9
COC(=O)c1ccc(NC(=O)CN2CCN(c3ccccc3C)CC2)cc1,-21%,-17%,-77*,i,-27%,-2
COCCNc1ccc2cc(S(=O)(=O)N3CCCCC3)ccc2n1,-12%,-1%,.,i,-10%,2
Cc1ccccc1OCCOCCN1CCCCCC1,0%,-24%,?,i,16%,-12
CCc1c(C)nc(SCCOc2ccc(OC)cc2)[nH]c1=O,0.32µM*,3%,27,i,4%,0
CN[C@H]1[C@@H](O)[C@@H]2O[C@@H]3O[C@H](C)CC(=O)[C@]3(O)O[C@@H]2[C@@H](NC)[C@H]1O,.,27µM*,.,.,.,.
C=C(Br)COC(c1ccco1)[C@H](Cc1ccccc1)NC(=O)OC(C)(C)C (stereo partly specified),-28%,.,.,.,?,.
CN(Cc1ccccc1)CC(O)COc1ccc(CNCCOc2cccnc2)cc1 (stereo unspecified),1%,-10%,-10,?,1%,61*
Cc1cc(C(=O)Nn2c(C3CCCCC3)nc3ccccc3c2=O)ccc1[N+](=O)[O-],-54%,.,17,?,20µM*,-2
O=C(NCC(c1ccco1)S(=O)(=O)c1cccs1)c1ccc(C(F)(F)F)cc1 (stereo unspecified),-23%,5%,.,?,-27%,2
CC1(C)C2CCC1(CS(=O)(=O)N1CCC(C(N)=O)CC1)C(=O)C2 (stereo unspecified),15%,1%,1,i,-3%,1
CCc1ccc(NC(=O)CSc2nc3c([nH]c4ccccc43)c(=O)n2C)cc1,-3%,.,.,.,-8%,-2
Cc1ncc2c(c1CNS(=O)(=O)N(C)C)CCN(C(=O)/C=C/c1ccccc1Cl)C2,.,.,.,i,.,.
CCOc1ccccc1Nc1ccc2cc(S(=O)(=O)N3CCCCC3)ccc2n1,-4%,-23%,.,i,-15%,-7
COCCN=c1scc(-c2cccs2)n1/N=C(\C)c1ccco1,-23%,13%,0,i,-20%,2
CN1[C@@H]2CC[C@H]1CC(NC(=O)n1c(=O)[nH]c3ccccc31)C2 (stereo partly specified),.,-15%,.,?,.,-11
COCCNC(=O)c1ccc2c(c1)N(Cc1c(F)cccc1Cl)C(=O)c1ccccc1S2,-18%,-5%,.,i,?,2
CCS(=O)(=O)c1ncc(Cl)c(C(=O)NCc2ccc(OC)cc2)n1,5.6µM*,.,.,.,3.2µM*,-28
